These results are taken from paper PMC5540273 (PLoS ONE, 2017).

SMILES strings stand for the structures.
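Further: KINOMEscan kinase panel screen.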

The test system of this assay is PKN2. The conditions noted are these: concentration: 1 μM, replicates: in singlicate; n = 1.
For `Clc1cc(Nc2ncnc3cc[nH]c23)ccc1OCc1ccccn1`, the “%Inh” value was determined as 0%. To `COc1cc2ncnc(Nc3ccc(OCc4ccccc4Br)c(Cl)c3)c2cc1OC.Cl` [GI261590] belongs 0%; to `CCCc1ccc(S(=O)(=O)NC2CCN(c3ccnc(Nc4ccc(OC)cc4)n3)C2)cc1` (stereo not drawn) [GSK1379737], 0%. The result for `C[C@H]1CC[C@@H](C(=O)Nc2ccccc2)CN1c1cc(-c2ccc3c(N)n[nH]c3c2)nc(N)n1` [GSK2283293] reads 0%.

Take `Fc1ccc(Nc2nccc(-c3c(-c4ccc(Cl)cc4)nn4ncccc34)n2)cc1F` [GW829058]: the “%Inh” value amounted to 13%. To `COc1ccc(-c2oc3ncnc(N)c3c2-c2ccc(OC)cc2)cc1` [SB-589132] belongs 0%; to `Nc1nc(-c2ccc3c(N)n[nH]c3c2)cc(N2CCC[C@@H](C(=O)Nc3ccccc3)C2)n1.O=C(O)C(F)(F)F.O=C(O)C(F)(F)F` [GSK2288359], 0%. To `CS(=O)(=O)CCNCc1ccc(-c2ccc3ncnc(Nc4ccc(OCc5ccccc5)c(Cl)c4)c3c2)o1.Cl` [GW574783] belongs 8%; to `CNc1nccc(-c2c(-c3ccc(F)cc3)ncn2C2CCN(C)CC2)n1` [SB-222903], 0%; to `Cl.O=S(=O)(c1cccc(F)c1)c1ccc(Nc2ncnc3cc(Br)sc23)cc1Cl` [GSK306886], 0%. To `Cl.c1ccc(Cn2ccc3cc(Nc4ncnc5ccccc45)ccc32)cc1` [GW275568] belongs 0%. Regarding `FC(F)(F)c1ccc(-c2cc(-c3c[nH]nc3-c3ccccn3)ccn2)cc1` [GW599550], the “%Inh” value was 0%.
